# Results reported in PubChem BioAssay.
# Activity calls are given as the source filed them.
# How the values were obtained:
# [1] = tested on: Human papillomavirus type 1a protein E7 (residues 44-93); experiment: small molecules binding HPV E7 44-93 – biochemical, small-molecule microarray, residues 44-93, 635 nm fluorescence, primary screen (AID 1108); details: fluorescence 635 nm, higher = more signal;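 note: E7 fragment applied at 1 µg/mL in TBST for 1 h at 4 C; score combines spot fluorescence with its signal to noise ratio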
# [2] = hepatitis C replication reporter changes, two-sided – Huh7 cells, luciferase reporter, HCV replication inhibitor project, primary screen (AID 1109); details: Huh7 HCV replicon luciferase reporter, 48 h; higher = more signal;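 note: huh7 hepatoma cells harbouring a luciferase neomycin HCV replicon reporter; luciferase luminescence as measure of HCV replicon replication; test concentration not given here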
# [3] = molecular target: Left-right determination factor 2 (Homo sapiens) (UniProt O00292); experiment: small molecules binding LEFTY2 protein – biochemical, small-molecule microarray, 635 nm fluorescence scan, primary screen (AID 1110); details: higher = more signal
# [4] = molecular target: Calmodulin-1 (Homo sapiens) (UniProt P0DP23); experiment: small molecules binding calmodulin-1 with EGTA – biochemical, small-molecule microarray, Cy5-labelled CALM1, profiling panel (AID 1111); details: Cy5-CALM1 binding fluorescence, higher = more signal;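 note: labelled calmodulin applied in Tris saline Tween buffer holding calcium plus EGTA and DTT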
# [5] = molecular target: Calmodulin-1 (Homo sapiens) (UniProt P0DP23); experiment: small molecules binding Ca-loaded calmodulin-1 – biochemical, small-molecule microarray, Cy5-labelled CALM1, plus calcium, artefact control for SMM control-protein annotation, profiling panel (AID 1112); details: Cy5-CALM1 binding fluorescence, higher = more signal;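 note: score merges spot fluorescence with signal to noise from triplicate slides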
# [6] = probe aWnt5a binding to arrayed compounds – biochemical, biotinylated probe, 635/667 nm fluorescence, primary screen (AID 1113); details: small-molecule microarray, higher = more signal;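 note: score merges 667 nm fluorescence intensity with signal-to-noise per printed feature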
# [7] = probe aShh binding to arrayed compounds – biochemical, biotinylated probe, 635/667 nm fluorescence, primary screen (AID 1114); details: small-molecule microarray, higher = more signal;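 note: probe is biotin-labelled aShh protein from a stem cell growth factor screen; measures binding of labelled protein to compounds printed on the slide; score merges feature fluorescence at 667 nm with signal-to-noise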
# [8] = probe aNog binding to arrayed compounds – biochemical, biotinylated probe, 635/667 nm fluorescence, primary screen (AID 1115); details: small-molecule microarray, higher = more signal;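 note: probe is biotinylated aNog protein used at 0.15 µg/mL for 1 h at 4 C; z-score combines 667 nm fluorescence of each spot with its signal to noise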
# [9] = molecular target: Torsin-1A-interacting protein 1 (Homo sapiens) (UniProt Q5JTV8); experiment: compound microarray binding of lysate hLAP1 – cell lysate, small-molecule microarray, COS7 lysate, 635/667 nm fluorescence, primary screen (AID 1116); details: 635 nm fluorescence, higher = more signal
# [10] = molecular target: Alpha-bungarotoxin (Bungarus multicinctus) (UniProt P60615); experiment: compounds binding labelled alpha-BTX control protein – biochemical, small-molecule microarray, Alexa647 label, 635/667 nm fluorescence, artefact control for SMM control protein annotation, profiling panel (AID 1117); details: alpha-BTX-A647 binding fluorescence, higher = more signal
# Albumin (Bos taurus) = Albumin (Bos taurus) (UniProt P02769); experiment: compounds binding labelled BSA control protein – biochemical, small-molecule microarray, Alexa647 label, 635/667 nm fluorescence, artefact control for SMM control protein annotation, profiling panel (AID 1118); details: BSA-A647 binding, fluorescence 635 nm, higher = more signal;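 note: score merges 667 nm emission intensity and signal-to-noise per printed compound spot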
# [11] = probe aXIP binding to arrayed compounds – biochemical, NeuroSMM set, 635/667 nm fluorescence, primary screen (AID 1119); details: small-molecule microarray, higher = more signal, called active from +8 up or from −8 down;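 note: probe is the protein aXip251-270 applied at 1 µg/mL to compound-printed slides; binding of probe to printed compounds measured as 667 nm fluorescence plus signal to noise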
# [12] = probe aNOTCH3 binding on compound microarray – biochemical, small-molecule microarray, 635/667 nm fluorescence, primary screen (AID 1120); details: higher = more signal;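 note: probe is a biotin-tagged antibody raised against NOTCH3 rather than NOTCH3 protein; score merges spot fluorescence near 667 nm with spot signal to noise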
# [13] = probe aNOTCH2 binding on compound microarray – biochemical, small-molecule microarray, 635/667 nm fluorescence, primary screen (AID 1121); details: higher = more signal;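 note: score merges feature fluorescence read at 667 nm with its signal to noise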
# [14] = molecular target: Carbonic anhydrase 2 (Homo sapiens) (UniProt P00918); experiment: compounds binding carbonic anhydrase 2 – biochemical, small-molecule microarray, Alexa647-labelled CAII, profiling panel (AID 1122); details: CAII-A647 binding fluorescence, higher = more signal
# [15] = COS7 lysate on small-molecule microarray, probe aHis, 635 nm (AID 1123); details: COS7 cell lysate, fluorescence, higher = more signal;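 note: z-score combines 667nm fluorescence intensity with signal-to-noise per printed compound spot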
# [16] = probe aLAP1 signal on lysate-treated microarray – cell lysate, small-molecule microarray, COS7 lysate, primary screen (AID 1124); details: probe aLAP1, fluorescence, higher = more signal;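 note: lysate comes from COS7 cells expressing LAP1 and is applied at 0.3 µg/mL; score merges spot fluorescence near 667 nm with signal-to-noise over triplicate slides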
# Sam68 (KHDRBS1) = experiment: compounds binding KHDRBS1 protein – biochemical, small-molecule microarray, 635 nm fluorescence, primary screen (AID 1125); details: higher = more signal;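 note: score merges 667 nm channel intensity with signal to noise over triplicate slides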
# [17] = tested on: Chordin-like protein 2 (CHRDL2); experiment: compounds binding chordin-like 2 – biochemical, small-molecule microarray, 635 nm fluorescence, primary screen (AID 1126); details: fluorescence 635 nm, higher = more signal;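 note: printed compound slides probed with Chrdl2 protein at 4 µg/mL for 1 h at 4 C; score merges 667 nm emission intensity with signal to noise over three replicate slides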
# [18] = molecular target: Concanavalin-A (Canavalia ensiformis) (UniProt P02866); experiment: compounds binding concanavalin A lectin – biochemical, small-molecule microarray, Alexa647 label, 635 nm, artefact control for SMM control protein annotation, primary screen (AID 1127); details: ConA-A647 binding fluorescence, higher = more signal;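 note: z combines 667 nm emission intensity with signal-to-noise across three replicate slides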
# Chain of Concanavalin-A (Canavalia ensiformis) (P02866 whole entry, looked up): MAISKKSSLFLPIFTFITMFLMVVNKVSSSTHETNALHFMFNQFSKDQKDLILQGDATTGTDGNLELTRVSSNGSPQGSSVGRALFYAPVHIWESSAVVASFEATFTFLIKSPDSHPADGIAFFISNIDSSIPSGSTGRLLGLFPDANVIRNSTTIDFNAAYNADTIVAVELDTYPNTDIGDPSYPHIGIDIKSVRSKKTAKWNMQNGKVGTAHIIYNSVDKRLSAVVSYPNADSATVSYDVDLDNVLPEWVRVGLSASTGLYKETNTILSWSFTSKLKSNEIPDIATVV
# Chain of Albumin (Bos taurus) (P02769 whole entry, looked up): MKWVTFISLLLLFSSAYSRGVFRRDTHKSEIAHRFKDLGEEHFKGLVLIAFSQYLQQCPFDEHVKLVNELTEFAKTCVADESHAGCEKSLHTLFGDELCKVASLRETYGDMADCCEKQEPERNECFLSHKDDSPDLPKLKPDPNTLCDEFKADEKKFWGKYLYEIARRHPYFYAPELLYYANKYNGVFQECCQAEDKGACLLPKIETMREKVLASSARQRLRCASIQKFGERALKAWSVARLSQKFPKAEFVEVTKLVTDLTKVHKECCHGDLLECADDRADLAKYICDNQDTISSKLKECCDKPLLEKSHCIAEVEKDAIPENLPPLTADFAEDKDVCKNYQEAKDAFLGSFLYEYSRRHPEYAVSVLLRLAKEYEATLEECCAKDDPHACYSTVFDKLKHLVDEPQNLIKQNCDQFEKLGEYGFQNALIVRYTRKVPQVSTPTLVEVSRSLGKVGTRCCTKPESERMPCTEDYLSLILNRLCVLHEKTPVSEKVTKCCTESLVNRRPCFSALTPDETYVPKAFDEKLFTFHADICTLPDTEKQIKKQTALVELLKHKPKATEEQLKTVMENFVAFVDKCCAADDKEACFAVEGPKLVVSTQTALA
# Chain of Left-right determination factor 2 (Homo sapiens) (O00292 whole entry, looked up): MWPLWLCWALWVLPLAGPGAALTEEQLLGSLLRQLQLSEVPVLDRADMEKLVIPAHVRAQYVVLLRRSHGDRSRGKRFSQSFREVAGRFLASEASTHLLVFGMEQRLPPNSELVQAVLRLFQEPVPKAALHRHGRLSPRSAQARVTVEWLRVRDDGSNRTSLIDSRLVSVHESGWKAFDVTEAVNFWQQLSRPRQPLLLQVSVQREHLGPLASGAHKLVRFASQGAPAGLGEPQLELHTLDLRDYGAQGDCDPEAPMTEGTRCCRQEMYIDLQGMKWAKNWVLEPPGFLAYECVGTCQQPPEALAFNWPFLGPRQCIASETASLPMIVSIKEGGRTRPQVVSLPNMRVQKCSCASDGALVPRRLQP
# Chain of Alpha-bungarotoxin (Bungarus multicinctus) (P60615 whole entry, looked up): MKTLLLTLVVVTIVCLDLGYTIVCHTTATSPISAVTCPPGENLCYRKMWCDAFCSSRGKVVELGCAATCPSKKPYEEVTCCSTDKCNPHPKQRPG
# Chain of Torsin-1A-interacting protein 1 (Homo sapiens) (Q5JTV8 whole entry, looked up): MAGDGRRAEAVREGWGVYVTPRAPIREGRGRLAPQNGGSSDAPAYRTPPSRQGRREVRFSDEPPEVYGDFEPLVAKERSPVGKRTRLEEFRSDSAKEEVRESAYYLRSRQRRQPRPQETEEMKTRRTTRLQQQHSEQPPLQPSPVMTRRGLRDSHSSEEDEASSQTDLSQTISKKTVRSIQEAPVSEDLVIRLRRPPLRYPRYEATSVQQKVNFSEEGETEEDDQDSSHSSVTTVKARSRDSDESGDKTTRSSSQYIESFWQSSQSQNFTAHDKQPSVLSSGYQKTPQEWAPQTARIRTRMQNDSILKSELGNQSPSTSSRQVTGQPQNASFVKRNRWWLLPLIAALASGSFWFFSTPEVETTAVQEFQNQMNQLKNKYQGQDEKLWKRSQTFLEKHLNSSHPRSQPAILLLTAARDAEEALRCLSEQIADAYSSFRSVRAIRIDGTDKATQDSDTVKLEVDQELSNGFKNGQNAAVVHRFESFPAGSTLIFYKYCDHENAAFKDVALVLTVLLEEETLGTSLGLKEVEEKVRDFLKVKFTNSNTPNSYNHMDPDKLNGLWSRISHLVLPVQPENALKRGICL
Structure (SMILES),composite z-score [1],z-score [2],composite z-score [3],composite z-score [4],composite z-score [5],composite z-score [6],composite z-score [7],composite z-score [8],composite z-score [9],composite z-score [10],composite z-score (Albumin (Bos taurus)),composite Z-score [11],composite z-score [12],composite z-score [13],composite z-score [14],composite z-score [15],composite z-score [16],composite z-score (Sam68 (KHDRBS1)),composite z-score [17],composite z-score [18]
COC(=O)[C@H]1N=C(c2ccc(OCCCO)cc2)O[C@H]1c1ccccc1CN=[N+]=[N-],1.05,-2.03,-1.16,0.452,0.516,0.0495,0.105,1.64,0.431,0.534,0.394,-0.391 (inactive),0.23,-0.0174,0.41,1.78,0.427,0.0826,-0.935,0.8
[N-]=[N+]=NCc1ccccc1C[C@@]1(C(=O)NCCN2CCOCC2)N=C(c2ccc(OCCCO)cc2)O[C@@H]1c1ccccc1CN=[N+]=[N-],1.42,-2.7,0.461,1.68,0.191,0.0037,0.199,0.291,0.272,1.04,0.511,-0.0957 (inactive),0.338,0.12,0.568,2.23,0.0232,1.31,0.139,1.06
CC(C)CNC(=O)[C@@]1(C)c2ccccc2C(=O)N(Cc2ccccc2)[C@H]1c1ccc(CO)cc1,-0.205,0.0768,-1.55,-1.21,0.431,-0.192,-0.0735,-0.327,0.055,-0.905,-0.928,3.02 (inactive),-0.352,-0.133,0.788,1.19,1.16,-0.992,-2.5,-1.44
COc1ccccc1CN1C(=O)c2ccccc2[C@](Cc2ccccc2I)(C(=O)NCCN2CCOCC2)[C@@H]1c1ccc(CO)cc1,1.36,-2.96,1.01,0.688,-0.768,-0.0118,-0.144,-0.0746,0.488,1.19,0.655,-0.0337 (inactive),0.0629,-0.0288,0.646,1.71,1.01,1.29,0.617,1.1
CC(C)NC(=O)[C@@H]1c2ccccc2C(=O)N(Cc2cc(C(F)(F)F)cc(C(F)(F)F)c2)[C@H]1c1ccc(CO)cc1,0.376,-0.153,0.147,0.876,0.221,-0.176,-0.0793,0.735,0.724,0.594,0.52,1.21 (inactive),-0.0931,-0.0052,0.298,2.38,0.706,1.3,0.0933,1.09
COC(=O)[C@]1(Cc2ccccc2CN=[N+]=[N-])N=C(c2ccc(OCCCO)cc2)O[C@@H]1c1ccccc1CN=[N+]=[N-],0.0068,-2.91,-0.624,-0.11,-0.271,-0.0346,0.246,0.589,1.39,1.48,-0.204,-0.206 (inactive),-0.0984,-0.0079,0.651,1.75,0.838,0.877,0.31,0.951
C[C@]12C(=O)N(CCCCCO)[C@@H]3C(=O)N(c4ccc(Cl)cc4)CC=CC31O[C@@H]1/C=C\CCCOC(=O)C12 (stereo not given in full),-1.86,-0.381,-1.95,-0.811,1.22,-0.23,-0.138,-0.125,-0.579,-0.797,0.153,0.312 (inactive),-0.376,-0.14,-0.247,-0.947,-0.615,-0.698,-1.12,-1.02
C=C[C@H](C)[C@H](OC(=O)Nc1ccc(SC)cc1)c1ccc(O)c2ccccc12,-1.97,-0.766,-0.256,-0.413,0.273,-0.325,0.0952,-0.383,-0.0193,-0.385,0.801,-0.53 (inactive),-0.311,-0.192,0.736,0.518,-0.0167,-0.581,-0.0707,-0.252
COc1ccc(C#Cc2ccc3c(c2)[C@]2(C(=O)N3)[C@H](C(=O)O)[C@H]3C(=O)O[C@H](c4ccccc4)[C@H](c4ccccc4)N3[C@@H]2c2ccc(OCCO)cc2)cc1,0.873,-1.92,0.336,2.25,0.87,-0.0617,0.0492,0.141,2,2.28,0.92,0.655 (inactive),0.364,0.0572,0.421,1.84,0.714,1.29,0.245,1.13
NC(=O)NCC#Cc1ccc2c(c1)[C@]1(C(=O)N2)[C@H](c2ccc(OCCO)cc2)N2[C@H](c3ccccc3)[C@H](c3ccccc3)OC(=O)[C@H]2[C@@H]1C(=O)N1CCCCCCC1,1.46,-1.02,1.73,2.77,1.2,1.38,0.565,3.11,4.35,1.77,0.435,5.46 (inactive),2.08,1.13,0.894,2.81,0.669,1.23,1.13,1.14
O=C(C=C(CC(O)c1cccc(Cl)c1)OCCF)OCCF (stereo not given),-2.46,-0.641,-0.492,-0.277,0.896,-0.0678,0.0278,0.0014,0.516,0.392,0.912,-0.361 (inactive),-0.0903,-0.0746,0.0119,0.143,0.624,-2.33,-0.594,-0.444
